Results on 31 compounds are retold here after PubChem BioAssay AID493029 (Johns Hopkins Ion Channel Center, 2011).

Among all 1,000 compounds or so, about 140 (14%) were called active. No rule for the calls is given here. These entries were drawn from the full list.

The test in a line: non-target flux effects, untransfected CHO, cell-based, thallium flux, counter-screen for KCNQ2 inhibitor project (AID 493029).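 As to activity change: 0% = vehicle negative controls with stimulus buffer.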 The note with it: parental CHO cells, at 10 µM; active compounds read low.
On to `CC(C(=O)NCC1CCCCC1)N(C)Cc1cccc(Cl)c1` (stereo unspecified), for which the activity change is -35% (active).

`COc1cccc(COc2ccc(N(C)S(=O)(=O)c3ccccc3)cc2)c1`: the activity change entry is “inactive”. As to `O=C(Nc1ccccc1Cl)/C(Cl)=C(\Cl)S(=O)c1ccccc1` (stereo unspecified), the activity change result is “inactive”. As to `Cc1ccc(C(C)C)cc1OCC(=O)Nc1ccccc1N1CCCC1`, the activity change entry is “inactive”. As for `CCOC(=O)C(C)Sc1nc2ccccc2c(=O)n1CC1CCCCC1` (stereo unspecified), the figure is -21% (active); as for `COc1ccc(Cl)cc1NC(=O)CN(C)Cc1ccc(OC)c(OC)c1`, “inactive”; as for `CSCc1cc(N(C)C)nc(SCc2ccc(Cl)cc2Cl)n1`, “inactive”. As for `C=CS(=O)c1sc(Cl)c(N2CCOCC2)c1[N+](=O)[O-]` (stereo unspecified), the figure is -22.5% (active); as for `O=C(Nc1ccc(Cl)c(Cl)c1)N1CC=C(c2ccccc2)CC1`, “inactive”; as for `COC(=O)C1=C(C)N(C(C)c2ccccc2)C(=O)/C1=C\c1ccco1` (stereo unspecified), “inactive”. As for `COc1ccc(CN(C)C(C)C(=O)NC2CCCc3ccccc32)cc1` (stereo unspecified), the entry is “inactive”; as for `CCOC(=O)N1CCC(N(CCOC)C(=O)Nc2ccc(C)c(C)c2)CC1`, -23.5% (active); as for `Fc1ccc2[nH]c3c(N4CCSCC4)ncnc3c2c1`, “inactive”.

Turning to `CCc1ccc(-c2cc(C(=O)NCc3ccco3)c3ccccc3n2)s1`, the activity change entry was “inactive”. With `CCc1ccc2ncc(C(=O)c3ccccc3)c(N3CCOCC3)c2c1` the entry was “inactive”; with `Cc1ccc(C2=Nc3c(ccc4ccccc34)C(c3ccncc3)=NN2)cc1`, “inactive”; with `Cc1ccccc1C(=O)Nc1ccccc1Sc1ccccc1`, “inactive”.

Regarding `Cc1ccc(N2C(=O)C3C(c4ccccc4)(C2=O)C3(c2ccccc2)c2ccccc2)cc1` (stereo unspecified), the activity change entry was “inactive”. With `CCc1ccc(-c2nn(-c3ccccc3)cc2CSC(=N)N)cc1` the figure was -31% (active); with `Cc1cccc(C(=O)OC(C)C(=O)NC2CCCc3ccccc32)c1O` (stereo unspecified), “inactive”; with `O=C(OCC(=O)N(CCc1ccccc1)Cc1ccccc1)c1ccccc1[N+](=O)[O-]`, “inactive”. As for `CC(C)N(C(=O)CSc1nc(COc2ccccc2)nc2ccccc12)C(C)C`, the figure is -42.5% (active).

For `CC(C)[C@H](NC(=O)OCc1ccccc1)C(=O)OCc1ccccc1`, the activity change result is “inactive”. On to `Cc1ccc(C(=O)c2c(NC(=O)c3ccccc3)sc(C)c2C)cc1`, for which the activity change entry was “inactive”.

On to `Cc1ccccc1N1CCN(CC(=O)NCc2ccc(Cl)cc2)CC1`, for which the activity change entry was “inactive”. With `CCc1ccccc1NC(=O)/C(=C/c1ccccc1)c1ccccc1` the entry was “inactive”; with `CN(Cc1ccccc1F)C(=O)C(Cc1ccccc1)NC(=O)c1ccccc1` (stereo unspecified), “inactive”; with `CC(C)C(NC(=O)OCc1ccccc1)C(=O)OCC(=O)N1C(C)CCCC1C` (stereo unspecified), “inactive”.

As for `Cc1nc2ccccc2c(-c2ccccc2)c1C(=O)c1ccccc1`, the activity change result is “inactive”. `CC(NC(=S)NNS(=O)(=O)c1ccc(C(C)(C)C)cc1)c1ccccc1` (stereo unspecified): the activity change result is “inactive”.

`C=CCn1c(SCC(=O)/C(C#N)=C(\C)N)nc2sc(C)c(C)c2c1=O`: the activity change entry was “inactive”.
